Source: PubChem BioAssay
This is a sample that favours compounds with a hit; in the whole collection about 1.2% have one here.
Tb PFK inh: qHTS Assay to Find Inhibitors of T. brucei phosphofructokinase | ATP-dependent 6-phosphofructokinase (Trypanosoma brucei brucei), O15648 | T. brucei PFK, ADP-Glo luminescence | Potency, µM (titrated, usually from 57.5 µM), without a hit: at the top dose activity, negative = inhibition, hits mostly inhibitors | hit rate 0.17% among 330,000 | AID 485367, 2010; active means well fitted inhibition curve with a large enough effect; inconclusive means small, poorly fitted or top-dose-only effect, or effect the other way;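 further: potency means the concentration at half of the fitted maximal effect; 0% = uninhibited 1x PFK enzyme wells and -100% = no-enzyme wells; nearly all actives have a fitted effect of over 60% in size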
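ADP-Glo luminescence quantified ADP after 45 min at room temperature, with 1.25 nM T. brucei PFK, 0.1 mM ATP and 0.5 mM fructose-6-phosphate in pH 8.0 TEA buffer. qHTS titrations up to 57 µM; curves classified by quality.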
KCNH2 3.1 inh: qHTS for Inhibitors of KCHN2 3.1: Mutant qHTS; Potassium voltage-gated channel subfamily H member 2, brain isoform KCNH2 3.1 (human); U2OS KCNH2 3.1, thallium flux FluxOr; active compounds read low; activity change, % (tested at about 1.8 µM); hit rate 0.95% among 340,000; AID 720553, 2013;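 active means maximum activity change below -70%; inconclusive means maximum activity change from -70% to -50%; inactive means maximum activity change above -50%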;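 further: thallium influx rate constant from kinetic fluorescence after stimulation buffer; on the % scale 0 is the no-effect control and ±100 the full control effect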
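Normalized rate constant (relative to positive and negative DMSO controls) derived from a 2 min kinetic fluorescence read after stimulation; U2OS cells expressing the 3.1 isoform via virus at 1.77 x 10^8 /mL.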
TSG101-PTAP inh: qHTS Assay for Iinhibitors of HIV-1 Budding by Blocking the Interaction of PTAP/TSG101. Potency, µM (highest dose often 115 µM), without a hit: at the highest dose activity change, negative = inhibition, hits mostly inhibitors. Fluorescence polarization, FITC-PTAP peptide / Tsg101 binding. AID 493005, 2010. 340,000 tested, under 10 active. Tumor susceptibility gene 101 protein (Homo sapiens), Q99816; active means well fitted inhibition curve with a large enough effect in the main read-out, with a control signal flat, not every such curve was filed as active; inconclusive means small, poorly fitted or top-dose-only effect, or effect the other way, or a change in a side signal; inactive means no such curve, though single readings can be large or run the other way; further: potency means the concentration at half of the fitted maximal effect; % of control where 0% means no effect
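Fluorescence polarization binding of Tsg101 binding domain (10 uM final) to FITC-labeled PTAP peptide (50 nM final) in HEPES pH 7.5 buffer with NaCl, Tween 20, EDTA, TCEP. Compounds added before peptide; binding 20 min at RT.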
KCNH2 WT inh: qHTS for Inhibitors of KCHN2 3.1: Wildtype qHTS | AID 720551, 2013 | hit rate 0.37% among 340,000 | Voltage-gated inwardly rectifying potassium channel KCNH2 (Homo sapiens), Q12809 | activity change, % at 1.84 µM | U2OS, BacMam KCNH2, thallium flux FluxOr; active compounds read low;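 active means maximum activity change below -70%; inconclusive means maximum activity change between -70% and -50%; inactive means maximum activity change above -50%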; further: on the % scale 0 is the no-effect control and ±100 the full control effect
Target sequence (Q12809 whole entry, looked up): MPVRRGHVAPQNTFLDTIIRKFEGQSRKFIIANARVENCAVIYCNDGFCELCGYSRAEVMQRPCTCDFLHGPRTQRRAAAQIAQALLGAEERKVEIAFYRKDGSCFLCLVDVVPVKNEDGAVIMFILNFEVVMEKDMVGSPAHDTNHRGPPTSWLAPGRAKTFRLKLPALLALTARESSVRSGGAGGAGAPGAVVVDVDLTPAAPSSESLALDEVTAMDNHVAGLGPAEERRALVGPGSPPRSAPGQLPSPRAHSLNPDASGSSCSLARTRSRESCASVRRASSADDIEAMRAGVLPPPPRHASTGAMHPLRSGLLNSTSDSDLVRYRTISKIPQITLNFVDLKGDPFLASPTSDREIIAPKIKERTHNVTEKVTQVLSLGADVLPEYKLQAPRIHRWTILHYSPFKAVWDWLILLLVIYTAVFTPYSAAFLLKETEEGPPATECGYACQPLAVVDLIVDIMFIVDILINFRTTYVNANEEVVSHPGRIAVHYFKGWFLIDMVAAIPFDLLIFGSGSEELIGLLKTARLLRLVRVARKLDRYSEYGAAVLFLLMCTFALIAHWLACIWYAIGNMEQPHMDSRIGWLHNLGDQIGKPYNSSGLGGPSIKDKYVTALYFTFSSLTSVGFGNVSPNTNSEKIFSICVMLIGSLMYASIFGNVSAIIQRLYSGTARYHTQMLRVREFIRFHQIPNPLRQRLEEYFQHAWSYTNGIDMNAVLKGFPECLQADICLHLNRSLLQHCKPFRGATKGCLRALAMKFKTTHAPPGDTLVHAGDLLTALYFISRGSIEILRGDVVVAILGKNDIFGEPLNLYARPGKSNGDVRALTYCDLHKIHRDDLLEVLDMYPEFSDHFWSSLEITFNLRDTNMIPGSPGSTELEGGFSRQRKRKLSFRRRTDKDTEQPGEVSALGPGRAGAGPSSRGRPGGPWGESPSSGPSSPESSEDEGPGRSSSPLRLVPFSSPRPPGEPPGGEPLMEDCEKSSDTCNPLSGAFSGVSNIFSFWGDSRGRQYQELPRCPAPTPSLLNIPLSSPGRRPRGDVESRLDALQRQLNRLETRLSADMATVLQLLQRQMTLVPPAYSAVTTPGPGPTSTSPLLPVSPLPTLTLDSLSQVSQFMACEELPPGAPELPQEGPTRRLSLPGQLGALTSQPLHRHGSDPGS
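U2OS cells were transduced with wild-type KCNH2 virus (2.03 x 10^8 / mL) for 4 h at room temperature, then cultured overnight at 37 C. Thallium flux was read with FluxOr dye. Rate constants were normalized to DMSO controls.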
Starred values were filed as active, the others as inactive.

Results for CCOCCCNC(=O)CN1C(=O)CSc2cc(S(=O)(=O)N3CCCCCC3)ccc21 ?
Tb PFK inh: -3%; KCNH2 3.1 inh: -12; TSG101-PTAP inh: -3%; KCNH2 WT inh: -4

Results for CN(C)c1cc2c3ccccc3n(C)c2cc1N ?
KCNH2 3.1 inh: -2; TSG101-PTAP inh: -2%; KCNH2 WT inh: -7

What do the screens show for `CC(C)C[C@@H](CN1CCCC1CN1C(=S)NC[C@@H]1Cc1ccc(O)cc1)N1C[C@H](Cc2ccc(O)cc2)N(CCc2ccccc2)C1=S` (stereo partly drawn)?
KCNH2 3.1 inh: -79*; TSG101-PTAP inh: -4%; KCNH2 WT inh: -121*

What do the screens show for `Fc1ccc(Nc2c3c(nc4ccccc24)CCC3)cc1`?
Tb PFK inh: -2%; KCNH2 3.1 inh: -91*; TSG101-PTAP inh: -11%; KCNH2 WT inh: 3

Results for O=C(CC(O)c1ccccc1)Nc1ccccn1 (stereo not drawn) ?
TSG101-PTAP inh: 0%; KCNH2 WT inh: -2

How did COc1ccc(CN(C)CC(O)COC(c2ccccc2)c2ccccc2)c(OC)c1OC (stereo not drawn) do in these assays?
Tb PFK inh: -2%; KCNH2 3.1 inh: -86*; TSG101-PTAP inh: 0%; KCNH2 WT inh: inconclusive

Results for O=C(Nc1ccnn1C1CCN(C/C=C/c2ccccc2)CC1)c1cccc(F)c1 ?
Tb PFK inh: 4%; KCNH2 3.1 inh: -99*; TSG101-PTAP inh: -1%; KCNH2 WT inh: -92*

Results for COc1cc(C)ccc1OCc1cc(C(=O)N(C)CCCN2CCOCC2)no1 ?
Tb PFK inh: 0%; KCNH2 3.1 inh: 7; TSG101-PTAP inh: -7%; KCNH2 WT inh: -8

Results for O=C1CSC(c2cccs2)N1c1ccccc1 (stereo not drawn) ?
Tb PFK inh: -5%; KCNH2 3.1 inh: 10; TSG101-PTAP inh: -6%; KCNH2 WT inh: -4

How did CCOC(=O)C1(CCCc2ccccc2)CCN(C2CCSCC2)CC1 do in these assays?
Tb PFK inh: 3%; KCNH2 3.1 inh: -107*; TSG101-PTAP inh: -3%; KCNH2 WT inh: -126*

Results for COc1ccc(-n2nc3c(N4CCCC(C(=O)NCc5ccccc5C)C4)nnc(C)c3c2C)cc1 (stereo not drawn) ?
Tb PFK inh: 2%

How did Clc1ccc2c(c1)C(N1CCNCC1)Cc1ccccc1S2 (stereo not drawn) do in these assays?
Tb PFK inh: -1%; KCNH2 3.1 inh: -14; TSG101-PTAP inh: 0%; KCNH2 WT inh: 12

What do the screens show for `COc1cccc(CN2CCc3ccc(NC(=O)CCc4ccc(C)cc4)cc3C2)c1O`?
Tb PFK inh: -4%; KCNH2 3.1 inh: -81*; TSG101-PTAP inh: 1%; KCNH2 WT inh: 25

Results for O=C(COC(=O)c1cc(Br)ccc1Cl)NC(=O)NCc1ccccc1 ?
Tb PFK inh: 0%; KCNH2 3.1 inh: 9; TSG101-PTAP inh: 0%; KCNH2 WT inh: 8

Results for Cc1ccc(S(=O)(=O)N(C)C[C@@H]2Oc3ccc(NC(=O)CCC(F)(F)F)cc3CC(=O)N([C@@H](C)CO)C[C@@H]2C)cc1 ?
Tb PFK inh: 0%; KCNH2 3.1 inh: 0; TSG101-PTAP inh: -2%; KCNH2 WT inh: -2

How did CN(C)c1ccc(-c2nnn(Cc3ccccc3Br)n2)cc1 do in these assays?
Tb PFK inh: 0%; KCNH2 3.1 inh: -93*; TSG101-PTAP inh: 6%; KCNH2 WT inh: -31

Results for Cn1c(CCN2CCN(c3ccccn3)CC2)nc2cc(NC(=O)COc3ccc(Cl)cc3)ccc21 ?
Tb PFK inh: -21%; KCNH2 3.1 inh: -74*; TSG101-PTAP inh: -3%; KCNH2 WT inh: -17

How did CC(C)OCCCN1CC(=O)N2C(c3ccccc3)c3[nH]c4ccccc4c3C[C@H]2C1=O (stereo partly drawn) do in these assays?
Tb PFK inh: 1%; KCNH2 3.1 inh: inconclusive; TSG101-PTAP inh: -4%; KCNH2 WT inh: 25

How did O=C(COC(=O)c1ccc2ccccc2n1)NC1CCCCC1 do in these assays?
Tb PFK inh: 2%; KCNH2 3.1 inh: 10; TSG101-PTAP inh: -6%; KCNH2 WT inh: -13

What do the screens show for `OCCN1CCN(c2nc(NCc3ccco3)c3ccccc3n2)CC1`?
Tb PFK inh: 3%; KCNH2 3.1 inh: -19; TSG101-PTAP inh: -11%; KCNH2 WT inh: 18

How did CCOC(=O)c1c(S(=O)(=O)NCC(=O)Nc2ccccc2)c(C)n(C)c1C do in these assays?
Tb PFK inh: -3%; KCNH2 3.1 inh: 4; TSG101-PTAP inh: 1%; KCNH2 WT inh: 1

Results for Oc1ccc(Nc2nc(-c3ccccc3O)nc3ccccc23)cc1 ?
Tb PFK inh: 10%; KCNH2 3.1 inh: -118*; TSG101-PTAP inh: -5%; KCNH2 WT inh: 13

What do the screens show for `CCOc1ccc(N(CC(=O)NCc2ccc(OC)cc2)S(C)(=O)=O)cc1`?
Tb PFK inh: 1%; KCNH2 3.1 inh: -77*; TSG101-PTAP inh: -7%; KCNH2 WT inh: 0

What do the screens show for `CCN1C(=NCCCOC(C)C)N[C@@H](c2ccccc2)[C@H](C(=O)OC)[C@H]1C`?
Tb PFK inh: 0%; KCNH2 3.1 inh: -13; TSG101-PTAP inh: -5%; KCNH2 WT inh: 3

What do the screens show for `Cc1ccc(S(=O)(=O)N2CCN(C(=O)C3CC(=O)N(c4ccc5c(c4)OCCO5)C3)CC2)cc1` (stereo not drawn)?
Tb PFK inh: 10%; KCNH2 3.1 inh: -12; TSG101-PTAP inh: -5%; KCNH2 WT inh: -9

How did Cc1cccc(NC(=O)COc2coc(CN3CCN(c4ccccc4)CC3)cc2=O)c1C do in these assays?
Tb PFK inh: 0%; KCNH2 3.1 inh: -12; TSG101-PTAP inh: -3%; KCNH2 WT inh: -14

Results for Cc1cc2nc3ccc(=[N+](C)C)cc-3sc2cc1N ?
Tb PFK inh: -18%; KCNH2 3.1 inh: -94*; TSG101-PTAP inh: 0%; KCNH2 WT inh: 2

How did Cn1c(CCN2CCCCC2)nc2cc(NC(=O)COc3ccccc3)ccc21 do in these assays?
Tb PFK inh: -7%; KCNH2 3.1 inh: -86*; TSG101-PTAP inh: -1%; KCNH2 WT inh: 23

Results for Cc1cn([C@H]2C[C@H](O)[C@@H](CNCc3cnc(N4CCOCC4)s3)O2)c(=O)[nH]c1=O ?
KCNH2 3.1 inh: 5; KCNH2 WT inh: -7

How did COc1ccc(CN2C(=O)C(CC(=O)NC3CCCCC3)CC(C(=O)N(C(C)C)C(C)C)=C2C)cc1 (stereo not drawn) do in these assays?
KCNH2 3.1 inh: -10; KCNH2 WT inh: -8

Results for COc1ccc(C2NCCC3(O)CCCCC23)c(OC)c1OC (stereo not drawn) ?
Tb PFK inh: -5%; KCNH2 3.1 inh: 2; TSG101-PTAP inh: -4%; KCNH2 WT inh: -296*

Results for CCCCCC1CC(CC(=O)Nc2ccc([N+](=O)[O-])cc2)C(=O)O1 (stereo not drawn) ?
Tb PFK inh: 1%; KCNH2 3.1 inh: -71*; TSG101-PTAP inh: -3%
